Shown are actives, neighbours in structure and some others; about 11% of the full set was active somewhere.
Pf growth 48h = P. falciparum growth inhibition at 48 hours (one generation); P. falciparum luciferase growth in erythrocytes, 48 h; Potency, µM (titrated, usually from 28.7 µM), without a hit: top-dose activity change, negative = inhibition, most hits filed as inhibitors; 310,000 tested, 5.9% active; further: on the % scale 0 is the no-effect control and ±100 the full control effect
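Read-out is firefly luciferase luminescence from an integrated reporter in P. falciparum, so falling signal marks reduced parasite growth. Infected erythrocytes were at 2% hematocrit and 0.1% parasitemia (final) in Albumax-supplemented RPMI 1640.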
NS1 inh = blocks influenza NS1 protein function; Potency, µM (highest dose often 46.1 µM), for inactives: top-dose activity, positive = more growth; 270,000 tested, 0.4% active; AID 2326; calls by dose curve; further: actives are rising curves; nearly all actives have a fitted effect of over 50% in size
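Recovery from NS1-induced slow growth read by OD600 in budding yeast switched to galactose assay medium (pH 6.0, -URA) at 1:100 dilution. Compound 23 nl per well; the matching strain lacking NS1 serves as control.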
VACV mCherry inh = vaccinia inhibition (mCherry reporter); Vaccinia virus mCherry reporter infection, fluorescence; Potency, µM (doses to about 36.5 µM), for inactives: at the highest dose activity change, negative = inhibition, hits mostly inhibitors; 310,000 tested, 0.63% active; calls by dose curve; tested in A549 cells; further: on the % scale 0 is the no-effect control and ±100 the full control effect; nearly all actives have a fitted effect of over 35% in size
HCV inhibitor = blocks hepatitis C virus; Huh7.5.1 HCVcc-Cre infection, luciferase reporter, 44 h; Potency, µM (highest dose often 41.8 µM), for inactives: at the top dose activity change, negative = inhibition, hits mostly inhibitors; 340,000 tested, 3.4% active; AID 651820; further: on the % scale 0 is the no-effect control and ±100 the full control effect
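Cells (1,000/well) were plated 4 h before compound, then infected with HCVcc-Cre virus (~0.5 moi). After 44 h further culture, infection was read as luciferase luminescence following a 15 min substrate incubation at room temperature.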
VACV Venus inh = vaccinia inhibition (Venus reporter) | Vaccinia virus Venus reporter expression, fluorescence | Potency, µM (top dose mostly 36.5 µM), for inactives: top-dose activity change, negative = inhibition, hits mostly inhibitors | 330,000 tested, 0.46% active | AID 720580; calls by dose curve; tested in A549 cells; further: on the % scale 0 is the no-effect control and ±100 the full control effect; nearly all actives have a fitted effect of over 30% in size
Pf growth 96h = P. falciparum growth inhibition at 96 hours. P. falciparum luciferase reporter growth, 96 h. Potency, µM (series often up to 28.7 µM), inactives show at the top dose activity change, negative = inhibition, usual class: inhibitors. 320,000 tested, 6.9% active. AID 504834; further: on the % scale 0 is the no-effect control and ±100 the full control effect
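P. falciparum expressing integrated firefly luciferase grown in erythrocytes (2% hematocrit, 0.05% parasitemia final) with compounds for 96 hours at 37 C, 5% CO2. Growth inhibition read as loss of luminescence after adding luciferase detection reagent.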
Active calls of the source: *; i = inactive; ? = inconclusive; nt = no result given; [ ] = another dose, or the depositor's remark. Unless noted, the call rests on the fitted dose curve; in most records, active means well fitted inhibition curve with a large enough effect; inconclusive means small, poorly fitted or top-dose-only effect, or another doubt; inactive means no such curve, though single readings can be large or run the other way. Potency means the concentration at half of the fitted maximal effect.

SMILES	Pf growth 48h	NS1 inh	VACV mCherry inh	HCV inhibitor	VACV Venus inh	Pf growth 96h
O=C(N/N=C/c1ccccn1)c1sc2ccccc2c1Cl	?	-72.0%	nt	15.1%	nt	?
CCn1c2ccccc2c2cc(/C(C)=N/O)ccc21	-0.6%	-40.0%	-24.7%	10µM*	-9.5%	41.8%
Cc1ccccc1OCCCCn1cnc2ccccc21	nt	-152.1%	nt	7.94µM*	nt	-11.4%
CC(Sc1nncs1)C(=O)NC1CCCCC1C (configuration not stated)	0.0%	-2.9%	-4.1%	-3.9%	?	-19.5%
Cc1cc(Br)ccc1OCCCCN1CCC(C)CC1	14.7µM*	-0.6%	-1.8%	12.6µM*	-14.9%	-21.4%
COc1cc(OC)cc(C(=O)Nc2ccc3oc(-c4ccccc4C)nc3c2)c1	nt	nt	-9.8%	nt	5.5%	nt
CC(C)(C)c1ccc(N2C(=O)CSC2c2cccnc2)cc1 (configuration not stated)	1.17µM*	5.7%	i[7.34 µM]	-7.4%	-12.8%[7.34 µM]	?
C=CCn1c(SCC(=O)NC2CCCC2)nc2scc(-c3ccco3)c2c1=O	?	14.0%	-19.3%	?	-9.5%	5.1%
COc1cc(OC)cc(C(=O)NNC(=O)NC2CCCCC2)c1	-9.4%	3.9%	-25.9%	15.4%	-16.3%	10.4µM*
CCOc1ccc(-n2c(SC(C)C)nc3c(c2=O)SCC3)cc1	8.28µM*	0.1%	nt	-4.4%	nt	151.1%
CC(C1=C(CCN(C)C)Cc2ccccc21)c1ccccn1 (configuration not stated)	nt	nt	i	14.0%	-10.9%	nt
O=C(Nc1ccccc1)c1ccccc1OCc1ccc(F)cc1	-3.7%	-27.5%	nt	?	nt	68.1%
O=C1CCCN1c1ccc(N2CCCC2=O)cc1	14.4%	-1.8%	nt	11.3%	nt	2.08µM*
Cc1cc(NC(=O)C2CCC2)n(-c2ccccn2)n1	8.5%	-16.8%	i	10µM*	-16.3%	-17.7%
Cc1ccc(N(CC(=O)NCc2cccs2)S(=O)(=O)c2cccs2)cc1	nt	-11.2%	-17.7%	-12.5%	-5.7%	?
Cc1cc(Nc2ccc(F)cc2)nc(-n2nc(C)cc2C)n1	nt	nt	-8.8%[7.34 µM]	nt	-17.2%[7.34 µM]	nt
CCc1ccc2[nH]c(C(=O)Nc3ccc(Br)c(C)n3)cc2c1	122.7%	1.3%	nt	-22.4%	nt	120.6%
CCCCn1nc(C(=O)Nc2cc(C(F)(F)F)ccc2N2CCOCC2)ccc1=O	11.7µM*	nt	nt	?	nt	?
CC(C)C(=O)NC(c1ccccc1)c1cc([N+](=O)[O-])c2cccnc2c1O (configuration not stated)	-7.7%	4.1%	?	?	?	0.37µM*
O=[N+]([O-])c1ccc(N2CCOCC2)cc1SCc1ccco1	0.3%	-2.4%	i	11.2µM*	-21.9%	42.0%
C/C(=N\NC(=O)CN(c1ccccc1)S(=O)(=O)c1ccccc1[N+](=O)[O-])C(C)(C)C	?	16.0%	-6.4%	3.8%	-8.8%	11.7µM*
COc1cccc(/C=C2\Oc3cc(OCC(=O)N4CCCC4)ccc3C2=O)c1OC	13.1µM*	2.4%	nt	9.6%	nt	10.4µM*
O=C(Nc1cccnc1Cl)c1cc2c(s1)-c1ccccc1OC2	44.4%	-9.1%	nt	?	nt	?
COc1cc(/C=C/C(=O)c2ccc3c(c2)OCO3)cc(OC)c1OC	-95.0%	nt	nt	?	nt	?
CCOC(=O)C1=C(C)N=c2sc(=Cc3ccc(OCC(=O)O)cc3)c(=O)n2C1c1ccc(SC)cc1 (configuration not stated)	nt	nt	2.6%	nt	11.2%	nt
SMILES	Pf growth 48h	NS1 inh	VACV mCherry inh	HCV inhibitor	VACV Venus inh	Pf growth 96h
Cc1noc(C)c1CSCC(=O)Nc1nc2ccccc2s1	16.6%	0.4%	-11.0%	-24.6%	-14.1%	?
CCOc1ccccc1NC(=O)Nc1ccccn1	?	-38.4%	?	-12.4%	-3.7%	?
COc1ccccc1-n1cnnc1SCC(=O)Nc1cccnc1Cl	13.6%	nt	i	-7.3%	-11.2%	5.5%
CSc1ccccc1NC(=O)Nc1cccc(Cl)c1	-16.5%	-15.0%	nt	?	nt	nt
COc1ccc(C(=O)C(=NN)c2ccccc2)cc1	nt	nt	-14.8%	nt	-2.0%	nt
CC(=O)c1cccc(NC(=O)CCc2nnc3ccc(N4CCOCC4)nn23)c1	-10.6%	9.3%	-13.4%	4.4%	-12.1%	10.4µM*
Cc1[nH]c2ccccc2c1/C=C/c1nc2ccccc2c(=O)[nH]1	?	4.2%	12.6µM*	-23.7%	?	?
CC(C)NC(=O)c1ccc(N(Cc2ccc(Cl)cc2)S(C)(=O)=O)cc1	-0.7%	4.6%	i	-2.6%	0.4%	10.4µM*
Cc1ccc(C)n1-c1ccc(NC(=O)c2ccccc2)cc1	?	6.9%	-9.6%	-13.5%	-3.6%	11.7µM*
O=c1c2ccccc2c(C=Nc2ccccc2O)c(O)n1-c1nccs1	13.1µM*	-6.9%	nt	?	nt	?
Cc1nnc(SCC(=O)NNC(=O)C(C)C)[nH]c1=O	18.0%	5.1%	-17.2%	0.2%	-12.8%	11.7µM*
O=C1CN(C(=O)CCCc2c[nH]c3ccccc23)c2ccccc2N1	9.28µM*	?	-24.7%	-26.5%	-17.1%	nt
CN1CCN(C(=S)Nc2cc(S(=O)(=O)N3CCOCC3)ccc2Cl)CC1	10.0%	nt	-15.5%	11.0%	-2.4%	7.6%
CC1CCCCC1NC(=O)c1cc2c(=O)n3ccccc3nc2n1C (configuration not stated)	0.2%	3.3%	nt	-28.8%	nt	2.33µM*
COc1ccccc1NC(=O)Nc1nc(CC(=O)N2CCN(c3ccccc3)CC2)cs1	11.7µM*	nt	1µM*	12.6µM*	-28.4%	?

Screening results deposited in PubChem BioAssay by National Center for Advancing Translational Sciences (NCATS).
